# Counter-ions that a name gives are not always drawn.
# Assays:
# Settings in all cases: incubation time: 27 h, anaerobic, 37 °C;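 for the amine columns active = adjusted P below 0.05 in both replicates with a change the same way and a mean fold change under 0.8 or over 1.25; inactive = the rest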
# [1] = test system: Clostridium sporogenes DSM 1664; test: growth (OD595) fold change vs plate DMSO controls (fold change (ratio)); higher = more growth
# Method in brief: (§1)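 Growth is expressed as the fold change relative to the median of the DMSO control wells on each plate. Cultures in mGAM were grown anaerobically in 96-well plates for 27 h at 37 °C, shaken, and read at 595 nm. Readings were blank-subtracted, corrected for compound background with 20 µM compound solutions in water, and converted to OD with a calibration factor of 5. Fold changes above 1.5 were set to NA, and each value is the mean of 2 biological replicates.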
# Escherichia coli IAI1 [2] = test: as above
# Method in brief: as §1
# [3] = test system: Klebsiella aerogenes DSM 30053; test: as above
# Method in brief: as §1
# [4] = test system: Ruminococcus gnavus DSM 108212; test: as above
# Method in brief: as §1
# [5] = test system: Klebsiella aerogenes DSM 30053; test: fold change of Histamine concentration vs plate DMSO controls (fold change (ratio)); higher = more amine produced, active = hit call of the paper (significant change in both replicates, either direction)
# Method in brief: (§2)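 Extracts of whole anaerobic mGAM cultures were analysed for amines by LC–triple-quadrupole MS with dynamic MRM and external calibration curves, with drift corrected within batch. Four gut strains were grown at 37 °C for 27 h in 80 µL wells with compounds at 20 µM final, sweeteners at 50 µM final. Each value expresses fold change over plate DMSO controls. The average of 2 biological replicates is shown.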
# [6] = test system: Clostridium sporogenes DSM 1664; test: fold change of Tryptamine concentration vs plate DMSO controls (fold change (ratio)); higher = more amine produced, active = hit call of the paper (significant change in both replicates, either direction)
# Method in brief: as §2
# [7] = test system: Ruminococcus gnavus DSM 108212; test: as above
# Method in brief: as §2
# Escherichia coli IAI1 [8] = test: fold change of Putrescine concentration vs plate DMSO controls (fold change (ratio)); higher = more amine produced, active = hit call of the paper (significant change in both replicates, either direction)
# Method in brief: as §2
# [9] = test system: Klebsiella aerogenes DSM 30053; test: as above
# Method in brief: as §2
# Escherichia coli IAI1 [10] = test: fold change of Cadaverine concentration vs plate DMSO controls (fold change (ratio)); higher = more amine produced, active = hit call of the paper (significant change in both replicates, either direction)
# Method in brief: as §2
# [11] = test system: Klebsiella aerogenes DSM 30053; test: as above
# Method in brief: as §2
# [12] = test system: Ruminococcus gnavus DSM 108212; test: fold change of 2-Phenylethylamine concentration vs plate DMSO controls (fold change (ratio)); higher = more amine produced, active = hit call of the paper (significant change in both replicates, either direction)
# Method in brief: as §2
Structure (SMILES),growth [1],growth (Escherichia coli IAI1 [2]),growth [3],growth [4],fold change of Histamine concentration [5],fold change of Tryptamine concentration [6],fold change of Tryptamine concentration [7],fold change of Putrescine concentration (Escherichia coli IAI1 [8]),fold change of Putrescine concentration [9],fold change of Cadaverine concentration (Escherichia coli IAI1 [10]),fold change of Cadaverine concentration [11],fold change of 2-Phenylethylamine concentration [12]
C[C@@H]1C[C@H]2[C@@H]3C[C@H](F)C4=CC(=O)C=C[C@]4(C)[C@@]3(Cl)[C@@H](O)C[C@]2(C)[C@H]1C(=O)COC(=O)C(C)(C)C [Clocortolone pivalate] (20 µM),1.06,1.03,1.04,0.992,1.04 (inactive),1.04 (inactive),1.08 (inactive),1.02 (inactive),0.999 (inactive),1.01 (inactive),0.997 (inactive),1.17 (inactive)
OCCN(CCO)c1nc(N2CCCCC2)c2nc(N(CCO)CCO)nc(N3CCCCC3)c2n1 [Dipyridamole] (20 µM),0.986,1.03,0.521,0.969,0.47 (inactive),0.971 (inactive),1 (inactive),1.03 (inactive),0.51 (inactive),1 (inactive),0.5 (inactive),0.994 (inactive)
C/C(O)=C(\C#N)C(=O)Nc1ccc(C(F)(F)F)cc1 [Teriflunomide] (20 µM),0.938,1.02,1.01,0.966,1.01 (inactive),0.946 (inactive),1 (inactive),1.07 (inactive),1.02 (inactive),1.09 (inactive),0.998 (inactive),1.04 (inactive)
Clc1cccc(Cl)c1NC1=NCCN1 [Clonidine hydrochloride] (20 µM),0.856,0.984,0.989,0.99,1.04 (inactive),0.953 (inactive),1.09 (inactive),0.995 (inactive),1.01 (inactive),0.996 (inactive),0.992 (inactive),1.08 (inactive)
C[C@@H](c1ncncc1F)[C@](O)(Cn1cncn1)c1ccc(F)cc1F [Voriconazole] (20 µM),0.883,0.997,1.02,0.932,0.988 (inactive),1.07 (inactive),1.01 (inactive),1.02 (inactive),0.999 (inactive),0.988 (inactive),1 (inactive),0.991 (inactive)
COC(=O)C1=C(C)NC(C)=C(C(=O)OC)C1c1ccccc1[N+](=O)[O-] [Nifedipine] (20 µM),1.07,1.12,0.991,0.883,1.05 (inactive),1.02 (inactive),1 (inactive),1.05 (inactive),1.01 (inactive),0.955 (inactive),1 (inactive),0.92 (inactive)
CC1(C)[C@@H](O[C@H]2O[C@H](C(=O)O)[C@@H](O)[C@H](O)[C@H]2O[C@@H]2O[C@H](C(=O)O)[C@@H](O)[C@H](O)[C@H]2O)CC[C@]2(C)[C@H]3C(=O)C=C4[C@@H]5C[C@@](C)(C(=O)O)CC[C@]5(C)CC[C@@]4(C)[C@]3(C)CC[C@@H]12 [Glycyrrhizic acid] (50 µM),0.971,0.995,1.07,1.07,0.865 (inactive),0.966 (inactive),1.05 (inactive),1.02 (inactive),0.992 (inactive),1.05 (inactive),1.03 (inactive),1.1 (inactive)
OC(Cn1cncn1)(Cn1cncn1)c1ccc(F)cc1F [Fluconazole] (20 µM),0.908,0.984,1.01,1.04,0.956 (inactive),1.05 (inactive),1.01 (inactive),0.989 (inactive),1.01 (inactive),1.01 (inactive),1.02 (inactive),0.959 (inactive)
CCCCC(CC)CNC(=N)NC(=N)NCCCCCCNC(=N)NC(=N)NCC(CC)CCCC (configuration not stated) [Alexidine dihydrochloride] (20 µM),0.294,0.938,0.967,0.624,1.11 (inactive),0.172 (active),0.0418 (active),1.08 (inactive),1.02 (inactive),1.12 (inactive),0.999 (inactive),0.0355 (active)
CNCc1cc(-c2ccccc2F)n(S(=O)(=O)c2cccnc2)c1 [Vonoprazan] (20 µM),1.08,0.967,0.975,1.04,1.04 (inactive),1 (inactive),1.02 (inactive),0.503 (inactive),1 (inactive),0.483 (inactive),0.982 (inactive),0.999 (inactive)
Cc1c(Cl)cccc1Nc1ccccc1C(=O)O [Tolfenamic acid] (20 µM),1.18,1.01,1.06,1.14,0.917 (inactive),0.901 (inactive),0.951 (inactive),1.07 (inactive),0.984 (inactive),1.07 (inactive),1.01 (inactive),0.937 (inactive)
COc1cccc2c1C(=O)c1c(O)c3c(c(O)c1C2=O)C[C@@](O)(C(=O)CO)C[C@@H]3O[C@H]1C[C@H](N)[C@@H](O)[C@H](C)O1 [Epirubicin hydrochloride] (20 µM),0.607,0.0185,0,0.386,1.01 (inactive),0.953 (inactive),0.966 (inactive),1.07 (inactive),0.998 (inactive),1.04 (inactive),1.02 (inactive),0.934 (inactive)
CC(Oc1c(Cl)cccc1Cl)C1=NCCN1 (configuration not stated) [Lofexidine] (20 µM),1.07,1.09,1.06,1.04,0.922 (inactive),0.975 (inactive),1.03 (inactive),1.04 (inactive),0.993 (inactive),1.01 (inactive),1.01 (inactive),1.01 (inactive)
COc1ccccc1Oc1c(NS(=O)(=O)c2ccc(C(C)(C)C)cc2)nc(-c2ncccn2)nc1OCCO [Bosentan] (20 µM),1.15,1.14,1.23,1.2,0.938 (inactive),0.987 (inactive),0.978 (inactive),1.09 (inactive),1.05 (inactive),1.03 (inactive),1.04 (inactive),0.959 (inactive)
COc1cc2ncnc(Nc3ccc(F)c(Cl)c3)c2cc1OCCCN1CCOCC1 [Gefitinib] (20 µM),1.1,1.04,0.991,1.18,0.983 (inactive),1.06 (inactive),0.993 (inactive),1.14 (inactive),0.997 (inactive),1.02 (inactive),1.02 (inactive),1.1 (inactive)
O=S(=O)(O)c1cc(O)ccc1O [Ethamsylate diethylammonium salt] (20 µM),0.89,0.975,0.98,0.997,1.07 (inactive),0.982 (inactive),1.05 (inactive),0.989 (inactive),1.02 (inactive),1.02 (inactive),0.99 (inactive),1.09 (inactive)
CCOC(=O)Nc1ccc(NCc2ccc(F)cc2)nc1N [Flupirtine] (20 µM),1.18,0.973,1.04,0.999,0.95 (inactive),0.95 (inactive),1.01 (inactive),1.03 (inactive),0.993 (inactive),1.01 (inactive),0.999 (inactive),1.03 (inactive)
CCOC(=O)C1=C(C)NC(C)=C(C(=O)OC)C1c1cccc([N+](=O)[O-])c1 (configuration not stated) [Nitrendipine] (20 µM),1.04,1.01,1.02,1.06,1.08 (inactive),0.947 (inactive),0.911 (inactive),1.09 (inactive),0.993 (inactive),1.01 (inactive),1.01 (inactive),0.913 (inactive)
CCCOC(=O)NCCCN(C)C (20 µM),1.08,0.981,0.968,1.17,1.06 (inactive),1.05 (inactive),1.09 (inactive),0.952 (inactive),0.821 (inactive),0.93 (inactive),1.05 (inactive),1.22 (inactive)
CC(=O)CC(c1ccccc1)c1c(O)c2ccccc2oc1=O (configuration not stated) (20 µM),1.05,0.981,1,1.15,1.01 (inactive),0.979 (inactive),0.984 (inactive),1.01 (inactive),1 (inactive),0.995 (inactive),0.99 (inactive),0.99 (inactive)
Cn1c(=O)c2nc[nH]c2n(C)c1=O [Theophylline monohydrate] (20 µM),1.19,1.11,1.04,1.12,0.952 (inactive),1.1 (inactive),1.1 (inactive),1.24 (inactive),0.957 (inactive),0.9 (inactive),1.02 (inactive),1.15 (inactive)
Cc1ccccc1OCC(O)CO (configuration not stated) [Mephenesin] (20 µM),0.974,1.12,1.02,0.982,1.01 (inactive),1.02 (inactive),1.04 (inactive),1.13 (inactive),1 (inactive),0.927 (inactive),1 (inactive),1.06 (inactive)
CC(=O)OCC(=O)[C@@]1(O)CC[C@H]2[C@@H]3CCC4=CC(=O)C=C[C@]4(C)[C@@]3(Cl)[C@@H](Cl)C[C@@]21C [Dichlorisone acetate] (20 µM),1.03,1.01,1,0.886,0.984 (inactive),1.01 (inactive),1.01 (inactive),1.05 (inactive),1.01 (inactive),1.04 (inactive),1 (inactive),0.997 (inactive)
CC1(C)NC(=O)N(c2ccc([N+](=O)[O-])c(C(F)(F)F)c2)C1=O [Nilutamide] (20 µM),0.998,1.02,0.999,0.98,1.05 (inactive),0.955 (inactive),0.957 (inactive),1.1 (inactive),1.01 (inactive),0.987 (inactive),0.995 (inactive),0.981 (inactive)
NC[C@H]1O[C@H](O[C@H]2[C@H](O[C@@H]3O[C@H](CO)[C@@H](O)[C@H]3O)[C@@H](O)[C@H](N)C[C@@H]2N)[C@H](N)[C@@H](O)[C@@H]1O [Ribostamycin sulfate salt] (20 µM),1.07,1.04,0.972,1.2,0.975 (inactive),1.02 (inactive),0.996 (inactive),1.14 (inactive),0.994 (inactive),0.963 (inactive),0.994 (inactive),1.03 (inactive)
O=C(CCCN1CCN(c2ccccn2)CC1)c1ccc(F)cc1 [Azaperone] (20 µM),1.12,1.24,0.974,1.12,1.01 (inactive),1.14 (inactive),0.963 (inactive),1.31 (inactive),0.987 (inactive),0.84 (inactive),1.01 (inactive),0.998 (inactive)

# Source: the supplement of paper PMC12494721
